Hits are enriched below; roughly 0.49% of the tested compounds scored in any of these assays.
EPAC1 antagonist: qHTS for Antagonist of cAMP-regulated guanine nucleotide exchange factor 3 (EPAC1): primary screen; Rap guanine nucleotide exchange factor 3 (Homo sapiens), O95398; EPAC1 GEF assay, Rap1b-BODIPY-GDP exchange fluorescence; Potency, µM (top dose mostly 115 µM), inactives show top-dose activity change, negative = inhibition, usual class: inhibitors; 360,000 compounds, 0.14% hits;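 further: plate controls were vehicle for no effect and positive control for full effect; nearly all actives have a fitted effect of over 50% in size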
USP1 inh: Inhibitors of USP1/UAF1: Primary Screen; Ubiquitin carboxyl-terminal hydrolase 1 (Homo sapiens), O94782; recombinant USP1/UAF1, Ub-Rhodamine cleavage fluorescence; AID 743255, 2014; Potency, µM (top dose mostly 57.1 µM), inactives show at the highest dose activity change, negative = inhibition, most hits filed as inhibitors; 390,000 compounds, 0.23% hits; further: on the % scale 0 is the no-effect control and ±100 the full control effect; nearly all actives have a fitted effect of over 60% in size
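USP1/UAF1 complex (1 nM) preincubated 15 min at room temperature with compound, then Ub-Rho substrate (150 nM final) added. Kinetic fluorescence at 480/540 nm over 6 reads at 60 s intervals; 50 mM HEPES pH 7.8, 0.5 mM EDTA, 0.1 mg/ml BSA, 1 mM TCEP, 0.01% Tween-20.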
EPAC2 antag: qHTS for Antagonist of cAMP-regulated guanine nucleotide exchange factor 2 (EPAC2): primary screen; EPAC2 GEF exchange of Rap1B-BODIPY-GDP, fluorescence; Potency, µM (doses to about 114 µM), for inactives: at the top dose activity, negative = inhibition, usual class: inhibitors; 360,000 compounds, 0.18% hits; AID 720708, 2013; further: on the % scale 0 is the no-effect control and ±100 the full control effect; nearly all actives have a fitted effect of over 45% in size
Target sequence (Q8WZA2 whole entry, looked up): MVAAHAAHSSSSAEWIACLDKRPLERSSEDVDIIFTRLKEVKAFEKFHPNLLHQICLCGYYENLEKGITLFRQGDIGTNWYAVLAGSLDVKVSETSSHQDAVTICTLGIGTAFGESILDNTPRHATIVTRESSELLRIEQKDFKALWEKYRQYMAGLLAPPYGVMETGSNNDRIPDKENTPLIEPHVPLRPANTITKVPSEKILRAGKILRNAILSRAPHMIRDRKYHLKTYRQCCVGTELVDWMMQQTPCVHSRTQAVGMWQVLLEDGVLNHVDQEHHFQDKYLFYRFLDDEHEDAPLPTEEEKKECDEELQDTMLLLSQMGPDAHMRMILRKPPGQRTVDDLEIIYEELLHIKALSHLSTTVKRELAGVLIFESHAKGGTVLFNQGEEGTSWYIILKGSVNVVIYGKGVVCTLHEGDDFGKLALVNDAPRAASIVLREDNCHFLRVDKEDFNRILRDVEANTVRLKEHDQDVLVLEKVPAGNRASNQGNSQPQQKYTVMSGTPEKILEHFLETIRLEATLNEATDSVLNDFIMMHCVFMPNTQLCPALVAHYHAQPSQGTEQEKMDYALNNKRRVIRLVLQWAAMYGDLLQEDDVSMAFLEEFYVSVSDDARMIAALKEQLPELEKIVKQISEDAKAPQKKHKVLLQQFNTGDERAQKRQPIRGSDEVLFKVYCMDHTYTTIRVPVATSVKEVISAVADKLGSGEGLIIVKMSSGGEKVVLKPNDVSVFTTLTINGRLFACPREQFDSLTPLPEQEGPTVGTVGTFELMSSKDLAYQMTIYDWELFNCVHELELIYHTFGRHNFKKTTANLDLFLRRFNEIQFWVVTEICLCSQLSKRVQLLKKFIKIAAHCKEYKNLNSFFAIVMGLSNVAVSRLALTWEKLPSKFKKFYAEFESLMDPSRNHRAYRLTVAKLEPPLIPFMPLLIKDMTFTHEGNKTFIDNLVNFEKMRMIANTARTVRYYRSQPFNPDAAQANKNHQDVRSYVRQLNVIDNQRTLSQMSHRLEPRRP
EPAC1 agonist: qHTS for Agonist of cAMP-regulated guanine nucleotide exchange factor 3 (EPAC1): primary screen | EPAC1 agonist qHTS, biochemical assay; response scale: 100% = response to 6.5 mM cAMP | Potency, µM (titrated, usually from 154 µM), without a hit: at the highest dose activation, most hits filed as activators | 360,000 compounds, 0.073% hits; further: nearly all actives have a fitted effect of over 60% in size
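EPAC1 100 nM, Rap1B–BODIPY-GDP 250 nM, unlabeled GDP 50 uM; compound titration; 5 min RT; kinetic read ex480/em540 at 5-min intervals ×30 min; data normalized to 6.5 mM cAMP agonist control.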
EPAC2 ag: qHTS for Agonist of cAMP-regulated guanine nucleotide exchange factor 4 (EPAC2): primary screen; Potency, µM (doses to about 154 µM), inactives show top-dose activation, actives largely listed as activators; 360,000 compounds, 0.079% hits; Rap guanine nucleotide exchange factor 4 (Homo sapiens), Q8WZA2; EPAC2 activation, biochemical qHTS; response scale: 100% = 6.5 mM cAMP response; further: nearly all actives have a fitted effect of over 50% in size
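qHTS, titration series. 100 nM EPAC2 / 250 nM Rap1B-BODIPY-GDP / 50 uM GDP; RT; ex 480/em 540 nm, 5-min reads to 30 min. Norm. to 6.5 mM cAMP = activation.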
An asterisk follows results filed as active; ? = inconclusive; / = no result shown. The call rests on the fitted dose curve; in most records, active means well fitted curve in the direction sought with a large enough effect; inconclusive means small, poorly fitted or top-dose-only effect, or another doubt; inactive means no such curve, though single readings can be large; an effect the other way counts as inactive or inconclusive. Potency means the concentration at half of the fitted maximal effect.

SMILES | EPAC1 antagonist | USP1 inh | EPAC2 antag | EPAC1 agonist | EPAC2 ag
O=S1(=O)N(Cc2ccccc2)CCCN1Cc1ccc(F)cc1Cl | / | -34% | / | / | /
O=C1NC(=O)N(c2ccccc2)C(=O)/C1=C/c1ccc(Sc2ccccc2)o1 | 11% | -20% | 3% | 8% | 2%
CCCCCn1c(N)c(C(=O)NCCN2CCOCC2)c2nc3ccccc3nc21 | -13% | -25% | -3% | 7% | -12%
COC(=O)c1nc(-c2ccc3c(n2)C(=O)C(N)=C(OC)C3=O)c(N)c(-c2ccc(OC)c(OC)c2O)c1C | -23% | 7.1µM* | -16% | 9% | -2%
C[C@H]1COC(=O)[C@@H](Cc2ccc(F)cc2)CC/C=C/C[C@@H](CC(=O)N(CCO)Cc2ccccc2)C(=O)N1 | -6% | -1% | -4% | 7% | 8%
CCOC(=O)c1c(N)n(Cc2ccco2)c2nc3ccccc3nc12 | 2% | -25% | 9% | 2% | 2%
Cc1cc(C)cc(N2C(=O)/C(=C\c3ccc(N4CCN(C)CC4)o3)C(=O)NC2=S)c1 | 24% | 32µM* | -6% | ? | 28%
COCCCn1c(N)c(C(=O)NCCC(C)C)c2nc3ccccc3nc21 | 50µM* | 22µM* | ? | 23% | -3%
CCCCNC(=O)c1c(N)n(Cc2ccc3c(c2)OCO3)c2nc3ccccc3nc12 | -29% | 28µM* | 1% | 8% | 10%
CC(C)N1C(=O)/C(=C/C=C/c2ccco2)C(=O)N(Cc2ccco2)C1=O | ? | -4% | -2% | 4% | 9%
ClCCN(CCCl)c1ccc(C=Cc2ccncn2)cc1 | 0% | 25µM* | -14% | 18% | 16%
CCCCc1ccc(NC(=O)c2cccn(Cc3ccc(Cl)cc3)c2=O)cc1 | / | -8% | / | / | /
COc1ccc(N2C(=O)NC(=O)/C(=C/c3ccc([N+](=O)[O-])s3)C2=O)cc1 | ? | 22µM* | 0% | -2% | 4%
CCOC(=O)c1cc(CC)sc1/N=C/c1c(O)[nH]c(=S)[nH]c1=O | -15% | ? | 31% | 6% | 63µM*
CCn1nc(-c2cccs2)nc2c(=O)n(C)c(=O)nc1-2 | ? | 0.22µM* | ? | -6% | 28%
Cc1oc(-c2ccc(Cl)cc2)nc1CN1C(=O)CN=C(c2ccccc2)c2ccccc21 | / | -4% | / | / | /
N#CC(C#N)=Cc1ccc(N2CCOCC2)cc1 | -6% | 8% | 6% | -1% | -12%
Cc1cc(C=C(C#N)C#N)ccc1N1CCCC1 | 2% | ? | 7% | ? | 100µM*
S=C(Nc1ccccc1)Nc1ccccn1 | 15% | -11% | -5% | 89µM* | 2%
COC(=O)[C@@]1(C#N)[C@@H]2C=CC(C(C)=O)=CN2[C@@H](C(N)=O)[C@@H]1c1ccc(F)cc1 | 0% | 28µM* | 30% | 7% | ?
C[C@H]1CN([C@@H](C)CO)C(=O)c2cccc(NC(=O)c3ccc(-c4nccs4)cc3)c2O[C@@H]1CN(C)C(=O)Nc1cccc2ccccc12 | -13% | -24% | -13% | -2% | 0%
O=c1nc(/C=C/c2ccc(Cl)cc2Cl)cc(C(F)(F)F)[nH]1 | ? | ? | 56µM* | -20% | -2%
COc1ccc(C/C(=N\OC(C)=O)c2ccc(OC)cc2)cc1 | 10% | -22% | ? | -1% | 10%
CCCCn1c(N)c(C(=O)OCCOC)c2nc3ccccc3nc21 | -1% | -3% | 5% | 10% | 18%
CCCCn1c(NS(=O)(=O)c2ccc(C)cc2)c(C(=O)OCC)c2nc3ccccc3nc21 | ? | ? | -9% | 112µM* | -8%
SMILES | EPAC1 antagonist | USP1 inh | EPAC2 antag | EPAC1 agonist | EPAC2 ag
CCCCn1c(N)c(C(=O)OCC2CCCO2)c2nc3ccccc3nc21 (centres undefined) | 5% | -26% | 8% | 3% | -6%
CCOP(=S)(OCC)Oc1cc(C)nc(C(C)C)n1 | -5% | -21% | 22µM* | 12% | -11%
C[N+]1(C)[C@@H]2CC[C@H]1CC(OC(=O)C(c1ccccc1)c1ccccc1)C2 (some centres undefined) | -22% | -11% | -5% | -6% | -4%
O=Nc1c(-c2ccccc2)n(O)[n+]([O-])c1-c1ccccc1 | 5% | ? | -5% | 3% | 5%
O=C1NC(=O)N(c2ccccc2F)C(=O)/C1=C/c1ccc(Sc2nc3ccccc3[nH]2)o1 | 25µM* | -16% | -1% | 14% | -1%
COc1ccc(-n2c(O)c(/C=C/C=Nc3ccccc3)c(=O)[nH]c2=O)cc1 | 25% | 32µM* | 54% | 100µM* | ?
O=C1NCCOC(=O)[C@H](Cc2ccc(F)cc2)CC/C=C/C[C@@H]1CC(=O)N(CCO)Cc1ccccc1 | 2% | -3% | 0% | -7% | 8%
CCCCn1c(NC(=O)c2ccco2)c(C(=O)OCC)c2nc3ccccc3nc21 | ? | 25µM* | 9% | 7% | 5%
CCN(CC)c1ccc(N=Cc2c(O)n(-c3ccccc3C)c(=O)[nH]c2=O)cc1 | -1% | ? | 9% | 100µM* | 89µM*
COc1ccc(-c2nc(CN3C(=O)CN=C(c4ccccc4)c4ccccc43)c(C)o2)cc1OC | / | -2% | / | / | /
C[N+](C)(C)CCCCCCCCCC[N+](C)(C)C | -9% | ? | 0% | -13% | 1%
Cc1ccc(Cn2cccc(C(=O)Nc3nnc(C)s3)c2=O)cc1 | / | -9% | / | / | /
Cc1ccccc1CN1C(=O)C(C)N=C(c2ccccc2)c2ccccc21 (centres undefined) | / | -32% | / | / | /
CN1Cc2c(c(C#N)c(N)n(C)c2=S)CC1(C)C | 41% | 28µM* | 25% | ? | ?
CCN1/C(=C\C=C\C2=[N+](CC)c3ccccc3C2(C)C)C(C)(C)c2ccccc21 | 94% | 14µM* | 73% | 79µM* | 50µM*
O=C(C[C@H]1C=C[C@H](NC(=O)Nc2ccccc2F)[C@@H](CO)O1)NCc1ccc(-c2ccccc2)cc1 | 5% | / | ? | -1% | 3%
Cc1cc(C(C#N)c2ccc(Cl)cc2)c(Cl)cc1NC(=O)c1cc(I)cc(I)c1O (centres undefined) | ? | ? | 50µM* | -16% | -11%
